Results reported in PubChem BioAssay (NCI).
The panel holds about 83,000 compounds, 20% with a hit somewhere; the sample as a whole holds those more often.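 Values shown are percent growth following 48 h exposure of cells in 96-well plates to a single concentration of compound; below 10 was considered active.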 A number with no mark means an inactive call. Active and inactive are the calls of the source.

The compounds below were run on SF-295 CNS (assay: NCI-60 one-dose screen, 48 h (100 = growth as untreated, 0 = no growth, -100 = all killed)). Details: 10 µM.

| SMILES | growth |
| --- | --- |
| CC(=O)OC1CC2C(C)(C)OC3CC(=O)OCC32C2CCC3(C)C(=CCC3c3ccoc3)C12C (stereo not given) | 107% |
| CCC(O)CC(CC)CO (stereo not given) | 109% |
| CC(=Nc1ccccc1)C1=C(O)C(Cc2cccc(F)c2)NC1=O (stereo not given) | -5.61% (active) |
| Cc1c(O)cccc1O | 98.2% |
| CC1CCCCN1C(=S)Nc1ccc(S(=O)(=O)N2CCCCC2)cc1 (stereo not given) | 79.2% |
| C=C1CC/C=C(\C)C(=O)C[C@@H]2[C@@H]1CC2(C)C | 108% |
| N#C/C(=C\c1cc(O)c(O)c(O)c1)C(N)=O | 87.7% |
| C#CCSc1nnnn1-c1ccc(Br)c(C)c1 | 103% |
| Brc1cnc2ccccc2c1 | 101% |
| O=C1C=C(O)C(=O)C=C1O | 115% |
| COC(=O)Nc1nc2ccc(C(=O)c3ccc(F)cc3)cc2[nH]1 | -3.22% (active) |
| CCOC(=O)C1=C(C)NC(=O)NC1c1cccs1 (stereo not given) | 112% |
| CCOC(=O)Nc1cc2c(c(N)n1)N=C(c1ccccc1)CO2 | 17% |
| COC(=O)c1cccnc1 | 110% |
| O=[N+]([O-])c1cccc(C(F)(F)F)c1 | 101% |
| CC(=O)Cc1ccc(-c2ccccc2)cc1 | 99.8% |
| Cc1ccc(C(=O)NC2c3ccccc3Oc3ccccc32)cc1 | 24.8% |
| CC1(c2ccccc2)NC(=O)NC1=O (stereo not given) | 119% |
| COc1cc2c3c(n(C)c(=O)c2cc1OC)-c1cc2c(cc1C3=O)OCO2 | 29.4% |
| O=[N+]([O-])c1ccc(-c2ncc(-c3ccc(Br)cc3)o2)cc1 | 98.3% |
